In PubChem BioAssay AID1233 (SRMLSC, 2008):
Results with a measured potency or affinity are listed apart. Calls of active or inactive are those of the source.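 How the source made its calls: active means a dose-response curve fit returns a half-maximal inhibitory concentration, extrapolated values included; inactive means the fit returns no such concentration.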

What follows are compounds tested against HMG-CoA reductase [Enterococcus faecalis] (UniProt Q9FD70) (assay: inhibitors of E. faecalis class II HMGR, confirmation, biochemical, Enterococcus faecalis (AID 1233)). Conditions: purified E. faecalis HMGR, NADPH absorbance 340 nm kinetics; series mostly up to 100 µM.

outcome, inactive:
CSc1nc(-c2ccc(C)cc2)nc(C(Cl)Cl)n1, Clc1ccc2c(c1)C(c1cccs1)=NNC(c1cccnc1)=N2, O=C(CCc1nc2ccccc2c(=O)[nH]1)N1CCN(C/C=C/c2ccccc2)CC1, OCc1ccccc1CNCc1ccccc1, CCOc1cc(S(=O)(=O)N(CC)CC)c(OCC)cc1-n1cnnn1, CS(=O)(=O)N1CCc2cc(S(=O)(=O)N3CCCCC3)ccc21, Cc1cc(NC(=O)c2c(F)cccc2Cl)no1, COc1cccc(Nc2nc(C)cc(C)c2C#N)c1, CCN(CC)S(=O)(=O)c1ccc(C(=O)Nc2c3c(nn2C(C)(C)C)CS(=O)(=O)C3)cc1, Cc1ccc(CN(C)CC(=O)Nc2ccc3c(c2)CCC3)cc1, COc1cc(OC)c(OC)cc1/C=N/NC(=S)NCCN1CCOCC1, COc1cc(C2NC(=O)NC(c3ccccc3)=C2C(C)=O)cc(Cl)c1OCC(=O)O (stereo not drawn), COC(=O)CNC(=O)c1cc(OC)cc(OC)c1, COc1ccc(CCNC2=CC(=O)N(c3ccc(F)cc3)C2=O)cc1, NC(=O)CSc1nnc(-c2ccc([N+](=O)[O-])cc2)o1, CCc1c(C)sc(NC(=O)C2CC2c2ccccc2)c1C(N)=O (stereo not drawn), O=C(COC(=O)c1cccnc1)c1ccc(Cl)c(Cl)c1, COCCNC(=O)C(c1ccccc1C)N(C(=O)Cn1nnc2ccccc21)c1cccnc1 (stereo not drawn), Cc1c(Br)c([N+](=O)[O-])nn1C(C)C(=O)Nc1ccc2c(c1)OCO2 (stereo not drawn), CN(C(=O)CCN1C(=O)C(C)(C)Nc2ccccc21)c1ccccc1, CCOC(=O)/C(C#N)=C/c1ccc(SC)cc1, O=C(NCCOc1ccccc1Cl)C(=O)c1c[nH]c2ccccc12, C=CCn1cnc2c(c1=O)c1nc3ccccc3nc1n2/N=C/c1cc(OC)c(OC)c(OC)c1, O=C(Nc1cccc(Br)c1)c1ccc2nc(N3C(=O)CCC3=O)sc2c1, Cc1ccc(CC(CC(=O)O)C(=O)NC2CCCCC2)cc1 (stereo not drawn), CCC1Oc2ccccc2N(CC(=O)NCc2ccco2)C1=O (stereo not drawn), CSc1ccccc1C(=O)NCc1ccccc1, CN(C)c1ccc2c3c(ccc(N(C)C)c13)COC2, O=C(NCC(=O)N(Cc1cccs1)C(C(=O)NC1CCCC1)c1ccncc1)c1ccco1 (stereo not drawn), CCOC(=O)C(NC(C)=O)(Nc1ccc(S(=O)(=O)Nc2cc(C)nc(C)n2)cc1)C(F)(F)F (stereo not drawn), COc1ccc(CNC(=O)C2CCCN2S(=O)(=O)c2ccc(Cl)cc2)cc1 (stereo not drawn), COc1ccccc1N(CC(O)CN(c1ccccc1)S(C)(=O)=O)S(=O)(=O)c1ccccc1 (stereo not drawn), Cc1ccc(C(=O)NCc2ccccc2)c(F)c1F, CCOC(=O)Cc1csc(SCC(=O)c2c(N)n(CC(C)C)c(=O)n(C)c2=O)n1, COc1cc(C2CC(=O)N(CC(=O)NCC3CCCO3)c3ccccc3S2)cc(OC)c1OC (stereo not drawn), C[C@H]1[C@H](C)CC[C@]2(C(=O)O)CC[C@]3(C)C(=CC[C@@H]4[C@@]5(C)C[C@@H](O)[C@H](O)C(C)(C)[C@@H]5CC[C@]43C)[C@H]12, CCN(CCNCC(O)COCc1ccc(Cl)cc1)c1cccc(C)c1 (stereo not drawn), CN(C)CCCNC(=O)c1cc(C(=O)C2CCCCC2)c[nH]1
